Measured values reported in PubChem BioAssay (NCATS).
Records with an inconclusive call do not appear. Active and inactive are the calls of the source. Unless noted, the call rests on the fitted dose curve; in most records, active means well fitted curve in the direction sought with a large enough effect; inconclusive means small, poorly fitted or top-dose-only effect, or another doubt; inactive means no such curve, though single readings can be large; an effect the other way counts as inactive or inconclusive.

Key:
[1] = qHTS profiling of the MIPE4 collection as inhibitors of Plasmodium falciparum (3D7) proliferation (AID 743344; call rule not given here;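 further: scaled between DMSO vehicle wells and 0.29 µM artemisinin as full inhibition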); conditions: P. falciparum 3D7 in erythrocytes, SYBR Green DNA fluorescence, 72 h; at 28.5 µM unless noted
Outline: (§1)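 Parasite DNA was quantified by SYBR Green I fluorescence (ex 485, em 535 nm) after overnight lysis in saponin/Triton buffer at room temperature. Cultures at 0.3% parasitemia and 2.5% hematocrit were first exposed to compound for 72 h at 37 C; signals were normalised to artemisinin (0.29 uM) and vehicle wells.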

[2] = qHTS profiling of the MIPE4 collection as inhibitors of Plasmodium falciparum (DD2) proliferation (AID 743345; call rule not given here); conditions: P. falciparum Dd2 in erythrocytes, SYBR Green DNA, 72 h; at 28.5 µM unless noted
Outline: as §1

[3] = qHTS profiling of the MIPE4 collection as inhibitors of Plasmodium falciparum (DD2) proliferation (Rep 2) (AID 743346; call rule not given here); conditions: P. falciparum Dd2 in erythrocytes, SYBR Green DNA, 72 h; at 28.5 µM unless noted
Outline: as §1

[4] = qHTS profiling of the MIPE4 collection as inhibitors of Plasmodium falciparum (HB3) proliferation (AID 743347; call rule not given here;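 further: plate controls were DMSO vehicle wells for no effect and artemisinin wells for full effect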); conditions: P. falciparum HB3 in erythrocytes, SYBR Green DNA, 72 h; at 28.5 µM unless noted
Outline: as §1

[5] = High-throughput drug toxicity screening in the BPDCN cell line Gen2.2 (AID 1224824; call rule not given here;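 further: cells exposed to compounds for 48 h before reading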); conditions: Gen2.2 BPDCN cells; at 45.8 µM (top of the series) unless noted
Outline: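 Seed 500 exponentially growing Gen2.2 cells/well; add compounds by pin tool; incubate 48 h, 37 °C, 5% CO2; add CellTiter-Glo, 15 min RT; read luminescence. % activity vs DMSO (100%) and bortezomib (0%).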

[6] = qHTS assay for measurement of the activity of small molecule inhibitors on Zika virus induced Caspase-3 activity in human iPSC derived neural progenitor cells (hNPCs) (AID 1224857); further: % of control where 0% means no effect; nearly all actives have a fitted effect of over 65% in size
Outline: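 After overnight (16–20 h) culture at 350 cells/well, hNPCs get compound, then ZIKV 2 FFU/cell one hour later. Six hours on, Caspase-Glo 3/7 is added and luminescence measured.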

[7] = qHTS assay for measurement of the activity of small molecule inhibitors on Zika virus induced Caspase-3 activity in human astrocytoma cells (AID 1224859);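 further: plate controls were ZIKV-infected untreated cells for no effect and uninfected cells for full effect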
Outline: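 Inhibition of Zika-induced caspase-3/7 activity: SNB-19 cells, 1 h compound pretreatment, ZIKV 2 FFU/cell for 6 h at 37 C, Caspase-Glo luminescence read-out.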

[8] = qHTS Screen of the MIPE 4.0 Collection Against Ewings Sarcoma (RDES) (AID 1259252); further: nearly all actives have a fitted effect of over 35% in size; further: potency means the concentration at half of the fitted maximal effect
Outline: (§2)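 Compound titrations go onto adherent log-phase cells 4 h after seeding, incubate 48 h at 37C, then CellTiter-Glo luminescence reports viability relative to DMSO and cell-free controls.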

[9] = qHTS Screen of the MIPE 4.0 Collection Against Ewings Sarcoma (TC71) (AID 1259253); further: nearly all actives have a fitted effect of over 40% in size; further: potency means the concentration at half of the fitted maximal effect
Outline: as §2

[10] = qHTS Screen of the MIPE 4.0 Collection Against Ewings Sarcoma (EW8) (AID 1259255); further: nearly all actives have a fitted effect of over 35% in size; further: potency means the concentration at half of the fitted maximal effect;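 on viability: 100% = DMSO-treated cells and 0% = medium-only wells without cells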
Outline: as §2

[11] = qHTS Screen of the MIPE 4.0 Collection Against Ewings Sarcoma (TC32) (AID 1259256); further: nearly all actives have a fitted effect of over 45% in size; further: potency means the concentration at half of the fitted maximal effect
Outline: as §2

[12] = qHTS profiling for inhibitors of Plasmodium falciparum (3D7) proliferation (AID 743322; call rule not given here;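 further: infected erythrocytes exposed to compound for 72 h before lysis; 100% = DMSO vehicle wells and 0% = 0.29 µM artemisinin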); conditions: P. falciparum 3D7 proliferation; at 28.7 µM (top of the series)
Outline: as §1

[13] = qHTS profiling for inhibitors of Plasmodium falciparum (DD2) proliferation (AID 743323; call rule not given here); conditions: lower = more inhibition; at 28.7 µM (top of the series)
Outline: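 Parasite DNA quantified by SYBR Green fluorescence (ex 485, em 535 nm) after saponin/Triton lysis and overnight dark incubation. Cultures: 0.3% parasitemia, 2.5% hematocrit, 72 h, 37 C; data scaled between DMSO and 0.29 uM artemisinin.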

[14] = qHTS profiling for inhibitors of Plasmodium falciparum (HB3) proliferation (AID 743324); conditions: Plasmodium falciparum HB3 blood-stage proliferation; at 28.7 µM (top of the series);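 further: 100% = DMSO vehicle wells and 0% = artemisinin-treated control wells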
Outline: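 SYBR Green fluorescence (485 ex/535 em) of lysed cultures, incubated overnight at room temperature in the dark, quantifies parasite DNA. Infected erythrocytes at 0.3% parasitemia and 2.5% hematocrit were exposed 72 h; values normalized to DMSO and 0.29 uM artemisinin controls.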

[15] = Identifying Small Molecule Inhibitors of Pancreatic Cancer Stem Cells (SN12C, Adherent) (AID 1259358);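 further: cell survival measured after 48 h of compound exposure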
Outline: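 Viability is scored by CellTiter-Glo luminescence 48 h after dosing, expressed as percent activity against vehicle and no-cell references. Spheroid formats rely on cells cultured 14 days in stem cell media beforehand.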

[16] = Identifying Small Molecule Inhibitors of Pancreatic Cancer Stem Cells (A2780, Spheroid) (AID 1259357); conditions: Potency: A2780 spheroid viability;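 further: spheroids pre-formed over 14 days in stem cell medium on hydrogel; potency means the concentration at half of the fitted maximal effect; compound exposure lasted 48 h before the ATP luminescence read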
Outline: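 Spheroids grown 14 days in stem cell media on hydrogel-coated nonadherent plates; 2D lines seeded directly. Compounds added after 4 h attachment, 48 h at 37C, 5% CO2; CellTiter-Glo luminescence normalized to DMSO (no inhibition) and no-cell wells (full inhibition).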

Compound	parasite growth, % of DMSO control [1]	parasite growth remaining, % of DMSO control (lower = more inhibition) [2]	parasite growth, % of control (lower = inhibition) [3]	growth, % of control [4]	cell viability, % of control (lower = more cytotoxic) [5]	Potency [6]	Potency [7]	Potency [8]	Potency [9]	Potency [10]	Potency [11]	remaining parasite growth % (stronger effect = lower value) [12]	activity, percent of control [13]	remaining proliferation (% of control), lower = more inhibition [14]	Potency [15]	Potency [16]
O=C(O)CCCc1c[nH]c2ccccc12	102%	20.4%	142%	102%	90.6%	inactive	inactive	inactive	inactive	inactive	inactive					
CCOc1ccccc1OCCNC(C)Cc1ccc(OC)c(S(N)(=O)=O)c1 (stereo not given)	65.8%		54.9%	90.8%	122%		inactive	inactive	inactive	inactive	inactive					
CC(C)(O)CCc1ccc(OCc2cc(-c3cccc(OC(F)F)c3)c3ncccc3c2)cc1	111%	93%	102%	102%	132%	inactive		inactive	inactive	inactive	inactive	37.5%	37.1%	15.5%	inactive	
COc1cccc2nc(-c3cccs3)nc(NN3C(=O)C=C(C)C3=O)c12	27.1%	90.8%	18.1%	6.3%	4.3%	inactive	inactive	2.96 µM (active)	0.743 µM (active)	0.469 µM (active)	1.87 µM (active)	92.8%	81.6%	87.8%		0.662 µM (active)
O=C(CCCCCCC(=O)Nc1ccc([C@H]2O[C@@H](CSc3nc(-c4ccccc4)c(-c4ccccc4)o3)C[C@@H](c3ccc(CO)cc3)O2)cc1)NO	5.18%	6.85%	7.19%	6.35%	9.13%		inactive	7.43 µM (active)	13.2 µM (active)	4.69 µM (active)	13.2 µM (active)					
Cc1nc(N)ncc1-c1nc(N2CCOCC2)c2sc(C(C)(C)O)cc2n1	5.28%	8.49%	7.48%	1.99%	38.1%	inactive	inactive	1.66 µM (active)	5.9 µM (active)	6.62 µM (active)	2.35 µM (active)					
Cc1coc2c1C(=O)C(=O)c1c-2ccc2c1CCCC2(C)C	5.71%	9.98%	26.2%	4.66%	93.2%		inactive	inactive	inactive	inactive	0.0037 µM (active)					
